Screening data from PubChem BioAssay.
Compounds with a hit are over-represented: about 19% of the library has one in this group of screens.
DT40 TDP1 CPT = growth inhibition of DT40 Tdp1-/-;hTDP1 cells with camptothecin (screen for TDP1 inhibitors). chicken DT40 Tdp1-/-;hTDP1 cells + 20 nM CPT, ATP luminescence, 48 h. Potency, µM (highest dose often 46.2 µM), inactives show at the top dose activity change, negative = growth inhibition, actives largely listed as inhibitors. 420,000 compounds, 12% hits. AID 686979; further: potency means the concentration at half of the fitted maximal effect; nearly all actives have a fitted effect of over 55% in size
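Chicken DT40 Tdp1-/- cells complemented with human TDP1, 400 cells/well, exposed to compounds plus 20 nM camptothecin for at least 48 h at 37 C; viability read as ATP content by CellTiter-Glo luminescence.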
TDP1 cell noCPT = qHTS for Inhibitors of human tyrosyl-DNA phosphodiesterase 1 (TDP1): qHTS in cells in absence of CPT. AID 686978, 2013. 420,000 compounds, 15% hits. DT40 Tdp1-/- hTDP1 cells, no CPT, ATP luminescence, 48 h. Potency, µM (doses to about 46.2 µM), inactives show top-dose activity change, negative = growth inhibition, actives largely listed as inhibitors; further: potency means the concentration at half of the fitted maximal effect; nearly all actives have a fitted effect of over 55% in size
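Luminescent ATP content (CellTiter-Glo) served as the growth readout. Knockout chicken DT40 cells expressing human TDP1 were exposed to compounds without camptothecin for a minimum 48 hr at 37 °C.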
HT1080 IDH1KD tx = HT-1080 IDH1 knockdown cell toxicity (counter line); HT-1080 IDH1 knockdown viability, ATP luminescence, 48 h; Potency, µM (series often up to 46.1 µM), without a hit: top-dose activity, negative = toxicity, most hits filed as cytotoxic; 360,000 compounds, 2% hits;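 further: potency means the concentration at half of the fitted maximal effect; 0% = DMSO wells and -100% = cell-free medium wells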
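CellTiter-Glo luminescence after 48 h compound exposure at 37 degrees C of IDH1-knockdown HT-1080 cells in 5% FBS RPMI. %Activity scaled between DMSO wells and cell-free media wells, with curves fitted and assigned curve classes.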
IL-1B inflam inh = blocks inflammasome-driven IL-1 beta release | THP-1 LPS/ATP IL-1B secretion, AlphaLISA, 16 h; stronger effect = lower value | activity change, % at 57.5 µM | 360,000 compounds, 4.7% hits | AID 743279; in the data active means activity change below about -50%; inconclusive means mostly about -30% to -49%
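Secreted IL-1B measured by AlphaLISA bead assay after 16 h compound exposure of THP-1 cells; compounds (final up to 57.5 uM) added 1 h before LPS (250 ng/mL) and ATP (1.25 mM) stimulation; lower signal means less secretion.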
HT1080NT lethal = kills 2HG-producing HT-1080-NT fibrosarcoma cells; HT-1080-NT fibrosarcoma viability, CellTiter-Glo ATP luminescence, 48 h; Potency, µM (series often up to 46.1 µM), for the others: at the highest dose activity, negative = less viability, hits mostly cytotoxic; 360,000 compounds, 1.6% hits; AID 686970;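 further: NT is the 2HG producing partner of a matched IDH1 knockdown line; potency means the concentration at half of the fitted maximal effect; 0% = DMSO-treated cells and -100% = media-only wells without cells; nearly all actives have a fitted effect of over 55% in size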
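HT-1080-NT fibrosarcoma cells (2HG-overproducing), 750 cells/well in RPMI with 5% FBS, dosed after 2 h and incubated 48 h at 37C. CellTiter-Glo luminescence normalized to DMSO and no-cell wells; concentration-response curves fitted and classed.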
Active calls of the source: *; ? = inconclusive; . = not tested or not shown. Unless noted, the call rests on the fitted dose curve; in most records, active means well fitted curve in the direction sought with a large enough effect; inconclusive means small, poorly fitted or top-dose-only effect, or another doubt; inactive means no such curve, though single readings can be large; an effect the other way counts as inactive or inconclusive. Unless noted, on the % scale 0 is the no-effect control and ±100 the full control effect.

SMILES	DT40 TDP1 CPT	TDP1 cell noCPT	HT1080 IDH1KD tx	IL-1B inflam inh	HT1080NT lethal
CN1C(=O)[C@H]2[C@@H](c3ccc(C(F)(F)F)cc3)N[C@]3(CCCN(Cc4ccc(F)cc4)C3=O)[C@H]2C1=O	9.2µM*	7.3µM*	-10%	14	-18%
CC1CCN(C(C)C(=O)Nc2cc(S(=O)(=O)N3CCCCC3)ccc2Cl)CC1 (configuration not stated)	?	?	6%	-17	0%
Cc1ccc(C(=O)N/C(=C/c2ccc(-c3cccc([N+](=O)[O-])c3)o2)C(=O)NC(C)(C)C)cc1	?	13µM*	-4%	-5	2%
Fc1cccc(Cl)c1CNc1ccc(N2CCCC2)cc1	2.3µM*	9.2µM*	-20%	-19	?
CC(=O)Nc1ccc(CN(C)c2c(C)nc3ccc(C(=O)Nc4ccc(Cl)c(Cl)c4)cn23)cc1	?	?	?	-53*	?
COc1ccc(/C=N/NC(=O)c2cc(-c3ccccc3OC)nc3ccccc23)cc1COC(C)=O	10µM*	14µM*	-13%	-28	-21%
Cc1onc(-c2ccccc2Cl)c1C(=O)N(C)Cc1ccccc1	?	?	-9%	0	6%
CCOC(=O)c1c(NC(=O)OC)sc(C(=O)N(C)C)c1C	-13%	-20%	8%	-2	18%
Cc1cc(Cl)c2oc(C(=O)N(C)CCc3cnn(C)c3)c(C)c2c1	18µM*	-5%	8%	21	-2%
O=C(Nc1cccc(-c2nc3ccccc3s2)c1)c1cccs1	?	?	?	0	?
Cc1cc(C)n2nc(CNS(=O)(=O)c3ccc(CC(C)C)cc3)nc2n1	-7%	-20%	2%	51	-6%
O=[N+]([O-])c1cccc(N=NN(CCO)c2cccc([N+](=O)[O-])c2)c1	-21%	?	-25%	4	?
CCc1ccc(NC(=O)COC(=O)C2(c3ccc(Cl)cc3)CCCC2)cc1	21µM*	21µM*	-17%	9	-6%
CCOC(=O)C1=C(CN2CCCCC2)NC(=O)NC1c1ccc(OC)cc1 (configuration not stated)	-4%	-3%	.	.	.
COc1ccc(CCC(C)NCc2ccc(Cl)c(Cl)c2)cc1 (configuration not stated)	-28%	-12%	7%	-3	14%
COc1ccc(C(=O)N2CCC(C(=O)Nc3ccccc3Cl)CC2)cc1	1%	-14%	.	.	.
O=C(NCc1ccccc1F)c1cccc(NC(=O)N2CCSc3ncccc32)c1	23µM*	?	.	.	.
CN=c1sc2ccccc2n1CC(O)COc1ccccc1 (configuration not stated)	?	18µM*	-9%	0	1%
CC(CCc1ccccc1)NC(=O)c1ccc(NC(=O)c2cccc(Br)c2)cc1 (configuration not stated)	?	?	-13%	-4	-5%
O=C(N/N=C/c1ccncc1)c1ccc(COc2cccc3cccnc23)cc1	?	?	-26%	-15	-7%
O=C(NCCc1ccccc1)c1ccc(=O)oc1	-15%	-14%	9%	-8	20%
OC[C@H]1NC[C@@H](O)[C@@H](O)[C@H]1O	-5%	-14%	.	.	.
CCn1cc(C(=O)N2CCN(c3ccc(C(C)=O)cc3)CC2)c2cc(OC)c(OC)cc2c1=O	?	-22%	0%	-5	-9%
COc1ccc(NC(=O)CN(c2ccccc2C)S(C)(=O)=O)c(OC)c1	2%	16%	1%	0	17%
COc1ccc(C2(C)NC(=O)N(CC(=O)Nc3ccc4c(c3)CCC4)C2=O)cc1OC (configuration not stated)	2%	-3%	0%	-21	-16%
SMILES	DT40 TDP1 CPT	TDP1 cell noCPT	HT1080 IDH1KD tx	IL-1B inflam inh	HT1080NT lethal
CC1CCCCN1C(=S)NC(=O)c1cccs1 (configuration not stated)	?	16µM*	-7%	10	-6%
COc1ccc(Nc2nc(OC)nc(N3CCOCC3)n2)cc1	3%	6%	1%	-13	6%
NS(=O)(=O)c1cccc(NC(=O)COC(=O)CCCc2c[nH]c3ccccc23)c1	-1%	2%	2%	18	-2%
CCOC(=O)C1=C(CN2CCN(c3ccc(OC)cc3)CC2)NC(=O)NC1c1ccc(Cl)cc1 (configuration not stated)	21µM*	15µM*	.	.	.
CCOC(=O)[C@]12CCCC=C1N(Cc1ccccc1)C(=O)[C@H](CC(=O)NCc1cccs1)C2	-5%	-26%	-8%	-10	-4%
CCC(C)NC(=O)Cc1ccc(-c2ccccc2)cc1 (configuration not stated)	?	21µM*	1%	-8	-5%
CC(C)(C)OC(=O)N1CCC(NC(=O)c2[nH]cnc2C(=O)Nc2ccc(Br)cc2F)CC1	21µM*	18µM*	11%	2	10%
CN(C(=O)CSc1nncn2c1cc1occc12)c1ccccc1	?	26µM*	.	.	.
CC1CCN(S(=O)(=O)c2ccc(C(=O)Nc3ccccc3-c3nc4ccccc4[nH]3)cc2)CC1	?	?	0%	4	-1%
C=CCn1c(C)cc(C(=O)COc2nncc3ccccc23)c1C	8.2µM*	7.3µM*	-2%	-4	-6%
COc1ccccc1C(=O)Nc1ccc(N2CCN(C(C)=O)CC2)cc1	3%	-7%	-1%	-56*	-1%
CCOC(=O)c1oc2ccc(S(=O)(=O)N3CCOCC3)cc2c1C	-17%	-13%	7%	11	7%
CC1Cc2cc(S(=O)(=O)NCCc3ccc(Cl)cc3)ccc2N1C(=O)C1CCC1 (configuration not stated)	?	18µM*	.	.	.
COC(=O)CC1C(=O)NC2CCCCC2N1C(=O)CCl (configuration not stated)	?	15µM*	?	-62*	?
Cc1cccc(C)c1NC(=O)N1CCN(c2nc3ccccc3s2)CC1	12µM*	?	?	14	6%
COC(=O)c1ccc(Cn2c(C)c(C(=O)NCc3cccc(C(F)(F)F)c3)sc2=O)o1	?	?	2%	-5	-2%
COc1ccc(CNC(=O)c2ccc3nc(C)c(N(C)Cc4ccc(NC(C)=O)cc4)n3c2)cc1	13µM*	16µM*	6%	-7	11%
